This is part of a sample that, as a whole, favours compounds with a hit. Of some 79,000 tested, about 15% had one in any assay. Rule as the data show it: active = growth inhibition above about 70%; inactive = the rest.
Tests used:
[1] = NCI Yeast Anticancer Drug Screen. Data for the rad50 strain (AID 155);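 also: 0% = growth of vehicle-only cultures of the same strain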; settings: S. cerevisiae rad50 strain growth inhibition; at 50.0 µM; hits give high values
How it was run: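 Compounds were tested on a yeast strain with an engineered DNA damage repair alteration; the reported value is growth inhibition normalised to vehicle treatment.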

[2] = NCI Yeast Anticancer Drug Screen. Data for the mec2-1 strain (AID 157); settings: S. cerevisiae mec2-1 strain, at 50.0 µM, hits give high values
How it was run: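 Each compound was tested on mec2-1 yeast, a strain altered in DNA damage repair or cell cycle control. Growth inhibition is reported relative to vehicle.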

[3] = NCI Yeast Anticancer Drug Screen. Data for the sgs1 mgt1 strain (AID 161);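 also: 0% = growth of cultures given vehicle only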; settings: S. cerevisiae sgs1 mgt1 strain, at 50.0 µM, hits give high values
How it was run: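 Test agents were incubated with a DNA-repair-mutant yeast strain. Growth was then read and compared against vehicle-treated controls.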

[4] = NCI Yeast Anticancer Drug Screen. Data for the cln2 rad14 strain (AID 165);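 also: 0% = growth equal to vehicle treated cultures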; settings: S. cerevisiae cln2 rad14 strain, at 50.0 µM, hits give high values
How it was run: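 Test compounds were added to cln2 rad14 yeast cultures; inhibition of growth was then determined by comparison with vehicle treatment.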

[5] = NCI Yeast Anticancer Drug Screen. Data for the bub3 strain (AID 167); settings: S. cerevisiae bub3 mutant strain, at 50.0 µM, hits give high values
How it was run: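 Growth of a checkpoint-deficient yeast mutant is measured after compound exposure. Values represent inhibition relative to vehicle.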

[6] = NCI Yeast Anticancer Drug Screen. Data for the mlh1 rad18 strain (AID 175); settings: S. cerevisiae mlh1 rad18 strain growth inhibition; at 50.0 µM; hits give high values
How it was run: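 Inhibition values reflect reduced growth of mutant yeast versus vehicle-treated controls following compound exposure; the mutations affect DNA damage repair.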

Measured: growth inhibition

O=C1NC(Cc2cccc(I)c2)C(=O)N1c1ccccc1 (configuration not stated)
inactive: [1] 37.3% | [2] 3.1% | [3] 31.9% | [4] 28.8% | [5] 16.4% | [6] 29.4%

Cc1c2cccc(Br)c2c[n+]2ccccc12
inactive: [1] 20.9% | [2] 18.4% | [3] 39% | [4] -21.4% | [5] 1.3% | [6] 31.1%

COC(=O)C(C/C=C(\C)c1ccccc1)C(C)=O (configuration not stated)
inactive: [1] -13.1% | [2] -23.7% | [3] -25% | [4] 19.1% | [5] -23.1% | [6] -0.35%

O=C(CCCCCC(=O)CC(=O)CCc1ccccc1)CC(=O)CCc1ccccc1
inactive: [1] 53.3% | [2] 36.4% | [3] 53.5% | [4] 15.4% | [5] 19.1% | [6] 56.6%

C[N+](C)(C)c1ncncn1
inactive: [1] 2.05% | [2] 1.5% | [3] -10.8% | [4] -21% | [5] -25.3% | [6] -0.1%

COc1cc([N+](=O)[O-])cc(C=O)c1O
inactive: [1] 6.8% | [2] 28.4% | [3] 0.7% | [4] -67.5% | [5] -38.8% | [6] 11.7%

C/C(=C\C(=O)c1ccccc1)c1ccccc1
inactive: [1] 17.3% | [2] -5.8% | [3] -20.9% | [4] -16.6% | [5] 12.2% | [6] 57%

Cc1ccc(N=C=Nc2ccc(C)cc2)cc1
inactive: [1] 2.65% | [2] 2.65% | [3] -3.05% | [4] -9.75% | [5] 2.85% | [6] -1.5%

CC(CC#N)=C(c1ccccc1)c1ccccc1
inactive: [1] 17.4% | [2] 18.9% | [3] 14% | [4] 16% | [5] -12.8% | [6] -5.05%

CC(C)CCOC(=O)c1ccccc1OC(=O)Nc1ccc(Cl)cc1[N+](=O)[O-]
inactive: [1] -18.9% | [2] -16.3% | [3] -20.4% | [4] -41.4% | [5] 0.05% | [6] -11.3%

O=C(O)c1scc2c1CCCC2
inactive: [1] -1.65% | [2] -21.7% | [3] -7.5% | [4] -67% | [5] -22.3% | [6] -39.6%

CN1CCCNCCN(CCc2ccccn2)CCCN(C)CC1
inactive: [1] 2.75% | [2] -1.5% | [3] -12.5% | [4] -7.75% | [5] 0.15% | [6] 6.65%

O=C(OCC1OC(c2ccccc2)OC2C(COC(=O)c3ccccc3)OC(c3ccccc3)OC12)c1ccccc1 (configuration not stated)
inactive: [1] 4.4% | [2] 6.1% | [3] -0.6% | [4] 6.7% | [5] 12.4% | [6] 14.1%

CCOC(=O)CC1(C)NC(=O)NC1=O (configuration not stated)
inactive: [1] 4.35% | [2] 6.65% | [3] 8.45% | [4] -31.8% | [5] -4.4% | [6] 1%

COc1ccc(-c2cc(-c3ccccc3)n(-c3ccccc3)n2)cc1
inactive: [1] -0.9% | [2] 15.1% | [3] 7.2% | [4] -2.85% | [5] 0.8% | [6] -15.4%

CCOC(=O)c1ccccc1[N+](=O)[O-]
inactive: [1] 22.8% | [2] 23.4% | [3] 8.7% | [4] -11.7% | [5] 6.7% | [6] 18.2%

O=C(c1ccccc1)C(c1ccccc1)C1(O)C(=O)Nc2c(Cl)ccc(Cl)c21 (configuration not stated)
inactive: [1] -18.1% | [2] 10.6% | [3] 5% | [4] -0.05% | [5] -8.1% | [6] -29.2%

CCOC(=O)CC/C(=C\NC(=O)c1ccccc1)NC(=O)c1ccccc1
inactive: [1] -9% | [2] -26.4% | [3] -21.6% | [4] 16.2% | [5] -9.55% | [6] 1.9%

CSc1nc(NC2OC(COC(C)=O)C(OC(C)=O)C(OC(C)=O)C2OC(C)=O)c(C(=O)CCl)c(=O)n1C (configuration not stated)
inactive: [1] 6.8% | [2] 15.9% | [3] 3.15% | [4] 5.8% | [5] 5.1% | [6] 24.5%

CN(C)C(CO)(CO)CO
inactive: [1] 15.3% | [2] -7.5% | [3] 3% | [4] -0.75% | [5] 3.3% | [6] 2.3%

c1ccc2c(c1)Oc1ccccc1S2
inactive: [1] -14.2% | [2] -2.9% | [3] -0.15% | [4] 3.85% | [5] 7.35% | [6] -0.3%

NC(N)=NCc1ccc2c(c1)OCO2
inactive: [1] -28.4% | [2] -2.95% | [3] -1% | [4] 10.1% | [5] -10.9% | [6] -34.1%

Cc1ccc(-n2cnc3c(=O)[nH]cnc32)cc1N
inactive: [1] -12.6% | [2] 5.45% | [3] 3.3% | [4] -9.9% | [5] -6.25% | [6] 11.2%

CC1=NN(C(=O)CC(=O)Nc2ccccc2Cl)C(=O)C1N=Nc1ccc(C(=O)O)cc1 (configuration not stated)
inactive: [1] -3.35% | [2] -6.85% | [3] 6.75% | [4] -9.75% | [5] -5.6% | [6] 17.8%

N[C@H]1c2c(Cl)cccc2C(=O)[C@H]1O
inactive: [1] -3.7% | [2] -1.35% | [3] -23.2% | [4] -4.65% | [5] -2.2% | [6] -49.5%

Cc1cccc(Cl)c1N=Nc1c(C)nn(C(N)=S)c1C
inactive: [1] 29.8% | [2] 8.75% | [3] 38% | [4] -33% | [5] -0.55% | [6] 17.1%

O=[N+]([O-])c1ccc(S(=O)c2ccc([N+](=O)[O-])cc2)cc1
inactive: [1] 24.8% | [2] 11.6% | [3] 5.5% | [4] -11.1% | [5] -1.75% | [6] -4.75%

O=C1C2=C(Nc3cc(Cl)ccc3N2)OC1c1ccc(C2OC3=C(Nc4ccc(Cl)cc4N3)C2=O)cc1 (configuration not stated)
inactive: [1] -20.1% | [2] 11.2% | [3] -7.05% | [4] -33.5% | [5] -7.3% | [6] 17.8%

O=NN(CCCl)C(=O)/N=N/C(=O)N(CCCl)N=O
inactive: [1] 6.25% | [2] -38.9% | [3] -20.4% | [4] 15.2% | [5] -3.85% | [6] 20%

CCC12OC3(CC)C4C(=O)OC1C1(CC)OC4(CC)C3C(=O)OC21
inactive: [1] -13.7% | [2] -5.6% | [3] 4.85% | [4] -5.75% | [5] 0.8% | [6] 13.3%

CCCC(=O)CC(C)C(=O)C(=O)NC12CC3CC(CC(C3)C1)C2 (configuration not stated)
inactive: [1] 14.6% | [2] 8.35% | [3] 13.4% | [4] 20.2% | [5] 4.4% | [6] 30.3%

CO/C(N)=C(\C#N)N=Cc1cccs1
inactive: [1] 3.95% | [2] 4.6% | [3] 11.4% | [4] 5.1% | [5] -8.4% | [6] 9.9%

CC(c1cccc2ccccc12)/[N+]([O-])=C/c1ccccc1 (configuration not stated)
inactive: [1] -11.6% | [2] -27.9% | [3] -32.7% | [4] 2.1% | [5] -37.4% | [6] -11.7%

COc1cc(C(=O)C/C(CCC(=O)Nc2ccccc2[N+](=O)[O-])=N\NC(=O)C(N)=O)ccc1O
inactive: [1] -20.5% | [2] 9.8% | [3] -47.4% | [4] 5.9% | [5] -16.2% | [6] -24.4%

N#C/C(=C\c1ccccc1[N+](=O)[O-])C(=O)O
inactive: [1] 36.5% | [2] 0.45% | [3] 23.2% | [4] 16.9% | [5] -19% | [6] 3.7%

C=CC1=C(C)C2=NC1=CC1=NC(=CC3=C(C)C4=C(O)C(C(=O)OC)C(=C5NC(=C2)C(C)C5CCC(=O)OC/C=C(\C)CCCC(C)CCCC(C)CCCC(C)C)C4=N3)C(CC)=C1C (configuration not stated)
inactive: [1] -17.7% | [2] -33.4% | [3] -49.8% | [4] 3.4% | [5] -29.1% | [6] -20.9%

CC1(C)C2CCC1(CC(=O)O)C(O)C2=O (configuration not stated)
inactive: [1] -13.3% | [2] -23.2% | [3] -14.6% | [4] -12.6% | [5] -4.6% | [6] -5.45%

Source: PubChem BioAssay (NCI)
